Results filed as inconclusive are left out. Calls of active or inactive are those of the source. Calls follow the shape of the dose curve; as a rule, active = well fitted inhibition curve with a large enough effect; inconclusive = small, poorly fitted or top-dose-only effect; inactive = flat fitted curve, though single readings scatter.
How the values were obtained:
[1] = qHTS profiling for inhibitors of Plasmodium falciparum proliferation (AID 504749); also: nearly all actives have a fitted effect of over 60% in size;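 as to activity, negative = inhibition: 0% = DMSO vehicle and full inhibition = artemisinin control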; conditions: P. falciparum in erythrocytes, SYBR Green DNA, 72 h, at 28.7 µM (top of the series)
Summary of the method: (§1)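 Infected RBCs, 0.3% parasitemia/2.5% Hct final; cpd 72 h, 37 C, 5% CO2; lysis buffer with saponin/triton/SYBR Green I, o/n RT dark; FI 485/535; norm. to artemisinin (0.29 uM) and DMSO.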

3D7 = assay: as above; conditions: P. falciparum in erythrocytes, SYBR Green DNA, 72 h; series mostly up to 28.7 µM
Summary of the method: as §1

7G8 = assay: as above; conditions: P. falciparum in erythrocytes, SYBR Green DNA, 72 h; series mostly up to 28.7 µM
Summary of the method: as §1

CP191 = assay: as above; conditions: P. falciparum in erythrocytes, SYBR Green DNA, 72 h; series mostly up to 28.7 µM
Summary of the method: as §1

AA1029 = assay: as above; conditions: P. falciparum in erythrocytes, SYBR Green DNA, 72 h; series mostly up to 28.7 µM
Summary of the method: as §1

AS120 = assay: as above; conditions: P. falciparum in erythrocytes, SYBR Green DNA, 72 h; series mostly up to 28.7 µM
Summary of the method: as §1

ATS189 = assay: as above; conditions: P. falciparum in erythrocytes, SYBR Green DNA, 72 h; series mostly up to 28.7 µM
Summary of the method: as §1

ATS95 = assay: as above; conditions: P. falciparum in erythrocytes, SYBR Green DNA, 72 h; series mostly up to 28.7 µM
Summary of the method: as §1

C2A = assay: as above; conditions: P. falciparum in erythrocytes, SYBR Green DNA, 72 h; series mostly up to 28.7 µM
Summary of the method: as §1

CP185 = assay: as above; conditions: P. falciparum in erythrocytes, SYBR Green DNA, 72 h; series mostly up to 28.7 µM
Summary of the method: as §1
Potency is read from the fitted curve at half-maximal effect.

c1ccc(CN(CC2=NCCN2)c2ccccc2)cc1
inactive: activity, negative = inhibition ([1]; parasite line A) -1.61% | activity, negative = inhibition ([1]; parasite line B) -1.95% | Potency (3D7) | Potency (CP191)
active: Potency (7G8) 4.47 µM

Oc1ccc(C(O)CNCCCCCCNCC(O)c2ccc(O)c(O)c2)cc1O (stereo unspecified)
active: Potency (7G8) 3.55 µM

CCCCOC(=O)c1ccc(O)cc1
inactive: activity, negative = inhibition ([1]; parasite line A) 8.74% | activity, negative = inhibition ([1]; parasite line B) 8.94% | Potency (3D7) | Potency (AA1029) | Potency (AS120) | Potency (ATS189) | Potency (ATS95) | Potency (C2A) | Potency (CP185) | Potency (CP191)

— PubChem BioAssay (NCATS)
